# Sfp inh – Sfp phosphopantetheinyl transferase inhibition; Q9F4F7; hit rate 3.5% among 310,000; Potency, µM, without a hit: largest response in the series, negative = inhibition, hits mostly inhibitors; Biochemical Sfp PPTase activity, qHTS; AID 1490;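 also: the enzyme is Sfp with the accession as filed and its product quenches rhodamine fluorescence; 0% = enzyme reaction without inhibitor and -100% = no enzyme wells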
#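 Fluorescence-quenching assay: 15 nM Sfp-PPTase preincubated 15 min at room temperature with compound, then 5 uM rhodamine-CoA and 12.5 uM BHQ-2-labelled YbbR peptide added. Fluorescence (ex 525/em 598 nm) read at start and after 30 min; difference gives rate.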
# L3MBTL1 inh – L3MBTL1 (human) inhibition; Q9Y468; Potency, µM (doses to about 57.1 µM), inactives show at the top dose activity, negative = inhibition, most hits filed as inhibitors; AID 485360; AlphaScreen L3MBTL1–H3K9me1 peptide binding; hit rate 0.66% among 230,000; also: % is scaled to controls: 0 for no effect and ±100 for the full control effect; nearly all actives have a fitted effect of over 60% in size
# Target sequence (Q9Y468 whole entry, looked up): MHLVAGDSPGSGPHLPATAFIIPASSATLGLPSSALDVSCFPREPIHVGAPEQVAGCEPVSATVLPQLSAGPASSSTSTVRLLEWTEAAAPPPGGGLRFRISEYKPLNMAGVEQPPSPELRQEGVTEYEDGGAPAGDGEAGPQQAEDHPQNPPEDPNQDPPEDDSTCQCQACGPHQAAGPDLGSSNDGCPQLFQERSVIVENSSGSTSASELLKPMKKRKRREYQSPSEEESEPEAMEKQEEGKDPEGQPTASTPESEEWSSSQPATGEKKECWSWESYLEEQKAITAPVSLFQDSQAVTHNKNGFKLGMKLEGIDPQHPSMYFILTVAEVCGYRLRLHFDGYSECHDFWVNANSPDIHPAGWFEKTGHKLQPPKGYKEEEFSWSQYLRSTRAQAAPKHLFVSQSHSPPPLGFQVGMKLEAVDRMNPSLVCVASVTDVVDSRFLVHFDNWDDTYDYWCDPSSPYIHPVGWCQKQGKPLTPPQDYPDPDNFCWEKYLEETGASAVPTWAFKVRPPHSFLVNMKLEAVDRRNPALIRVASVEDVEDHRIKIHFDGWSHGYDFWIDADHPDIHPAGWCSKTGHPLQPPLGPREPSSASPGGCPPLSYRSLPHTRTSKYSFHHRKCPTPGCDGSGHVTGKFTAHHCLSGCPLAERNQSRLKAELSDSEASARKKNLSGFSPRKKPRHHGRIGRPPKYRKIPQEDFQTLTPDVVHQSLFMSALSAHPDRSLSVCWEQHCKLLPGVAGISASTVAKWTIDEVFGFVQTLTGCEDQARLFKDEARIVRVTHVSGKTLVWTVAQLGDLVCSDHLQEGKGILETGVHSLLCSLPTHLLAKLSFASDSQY
#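 First, the protein-peptide complex forms for 30 min at room temperature (L3MBTL1 50 nM, biotinylated H3K9me1 peptide 75 nM). Next, compounds are pin-transferred and incubated 30 min. Finally, AlphaScreen beads are added and read after 30 min.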
# JMJD2A Tudor – inhibitors of human JMJD2A Tudor domain | AID 504339 | AlphaScreen JMJD2A-Tudor / H3K4me3 peptide binding | hit rate 4.4% among 390,000 | Potency, µM (doses to about 114 µM), for the others: top-dose activity change, negative = inhibition, actives largely listed as inhibitors | O75164; also: % is scaled to controls: 0 for no effect and ±100 for the full control effect; nearly all actives have a fitted effect of over 50% in size
# G9a block – G9a (human) methyltransferase inhibition. G9a H3K9 monomethylation, AlphaScreen, 2 h. hit rate 8.8% among 350,000. Potency, µM (series often up to 102 µM), for the others: at the top dose activity, negative = inhibition, usual class: inhibitors. Q96KQ7; also: % is scaled to controls: 0 for no effect and ±100 for the full control effect; nearly all actives have a fitted effect of over 75% in size
#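 Signal arises when biotinylated H3K9 peptide, once monomethylated, bridges streptavidin donor and antibody-captured acceptor beads. Enzyme at 20 nM was preincubated 15 min with test compounds; peptide 500 nM and SAM 20 uM then reacted for 2 h.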
# HP1b chromo inh – blocks HP1-beta chromodomain binding to methylated histone tails; P83916; AlphaScreen HP1-beta / biotin-H3K9me3 peptide binding; Potency, µM (titrated, usually from 114 µM), inactives show at the highest dose activity change, negative = inhibition, most hits filed as inhibitors; hit rate 0.56% among 390,000; also: nearly all actives have a fitted effect of over 70% in size
#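 HP1-beta protein (50 nM final) preincubated 30 min at room temperature with biotinylated H3(1-18)K9me3 peptide (50 nM) in PBS pH 7.4, 0.01% Tween-20, then compound added for 30 min. AlphaScreen streptavidin donor/nickel chelate acceptor beads (10 ug/mL final), 30 min dark, luminescence read.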
# BAZ2B block – inhibitors of human BAZ2B bromodomain; Q9UIF8; AlphaScreen BAZ2B-H3K14Ac peptide displacement; Potency, µM (doses to about 114 µM), inactives show top-dose activity change, negative = inhibition, most hits filed as inhibitors; hit rate 4.4% among 360,000; AID 504333; also: % is scaled to controls: 0 for no effect and ±100 for the full control effect; nearly all actives have a fitted effect of over 60% in size
#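 AlphaScreen luminescence quantifies BAZ2B engagement of H3K14Ac peptide; the protein and biotinylated peptide are both at 50 nM final, buffer PBS pH 7.4 with 0.01% Tween-20, all steps at room temperature.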
# Numbers without * were called inactive; u = inconclusive; x = no result shown; ! = not active in a repeat; [ ] = remark or other dose. This is a sample that favours compounds with a hit; in the whole collection about 12% have one here. Calls follow the shape of the dose curve; as a rule, active = well fitted curve in the direction sought with a large enough effect; inconclusive = small, poorly fitted or top-dose-only effect, or another doubt; inactive = no such curve, though single readings can be large; an effect the other way counts as inactive or inconclusive. Potency is read from the fitted curve at half-maximal effect.
SMILES,Sfp inh,L3MBTL1 inh,JMJD2A Tudor,G9a block,HP1b chromo inh,BAZ2B block
Cc1ccc(-n2ccn(CC(=O)c3ccc(F)cc3)c(=O)c2=O)cc1C,x,x,-7%,-37%[59 µM],27%,-10%
CCOc1ccc(OCC)c(NC(=O)CN2CCN(c3cccc(C)c3)CC2)c1,25µM*,-9%,7.9µM*,3.5µM*,25µM*,40µM*
CSc1ccccc1C(=O)Nc1cccc(C)c1,10%,x,-7%,45µM*,37%,3%
CCN1CCCC1=O,6%,x,x,19%[59 µM],x,x
CCN(c1ccccc1)S(=O)(=O)c1ccc(NC(=O)c2cc(=O)c3c(C)cc(C)cc3o2)cc1,x,x,-16%,4%[59 µM],22%,-24%
COc1ccc(OC)c2sc(N3CCN(C(=O)c4ccc5c(c4)CCCC5)CC3)nc12,x,x,u,u,u,40µM*
COc1ccc2nc(-c3ccccn3)[nH]c2c1,-23%,x,-13%,35µM*,45%,u
COc1ccc(C2=NS(=O)(=O)N(C)C(C(=O)N(C)Cc3ccccc3)=C2)cc1OC,23%,3%,5µM*!,14µM*!,38%,-2%
COC(=O)c1ccc(NC(=O)N2CCN(c3nnc(C)c4c(C)n(-c5ccccc5)nc34)CC2)cc1,x,x,-29%,4%[59 µM],-7%,-12%
COc1ccccc1N1CCN(C(=O)c2ccc(CN3CCc4ccccc4C3)cc2)CC1,13%,x,u,-7%[59 µM],7%,-1%
CCOC(=O)c1ccccc1NS(=O)(=O)c1ccc(N2CCCCS2(=O)=O)cc1,x,x,-5%,17%[59 µM],36%,0%
Cc1ccc(C)c(NC(=O)CCc2c(C)nn(-c3ccc(N4CCCC4)nn3)c2C)c1,x,x,-14%,9%[59 µM],28%,-1%
COc1ccc(-c2cc(-c3ccc(OC)c(OC)c3)n[nH]2)c(O)c1,-2%,x,-29%,u,8%,4%
Cn1nnnc1SCC1=C(C(=O)O)N2C(=O)C(NC(=O)C3CC3c3ccccc3)C2SC1 (stereo unspecified),u,x,u,u,16%,71µM*
COc1ccc(N2CCn3c2nc2c3c(=O)n(CCc3ccccc3)c(=O)n2C)cc1,6%,-7%,x,7%,x,-1%
CNC(=O)[C@]1(C(F)(F)F)C[C@H](CCC2CCCCC2)CCCO1,-4%,x,10%,x,70%,x
O=C(Nc1cccc([N+](=O)[O-])c1)c1ccc(CSc2ccccc2)cc1,9%,-4%,-13%,7%[12.7 µM],23%,-8%
Cc1cccc(N2C(=O)C(O)=C(C(=O)c3cccs3)C2c2ccc(F)cc2)n1 (stereo unspecified),16%,-7%,-20%,u,21%,u
Cc1cccc(-c2nc3c(cnn3-c3ccccc3)c(=O)n2-c2cccc(Cl)c2)c1,x,x,-18%,u,3%,-16%
Cc1cccc(C(=O)Nc2cc3c(cc2N2CCCCC2)n(C)c(=O)n3C)c1,x,x,-22%,-42%[59 µM],15%,50µM*
O=C(Cc1nnc(CNC(=O)c2ccccc2)o1)Nc1cc(C(F)(F)F)ccc1Cl,x,x,-8%,x,x,x
CC(C)c1ccc(NC(=O)c2ccc(=O)n(Cc3ccccc3)c2)cc1,x,x,-31%,11%[59 µM],4%,-17%
CC(C)N=c1cc2n(-c3ccc(Cl)cc3)c3ccccc3nc-2cc1Nc1ccc(Cl)cc1,u,x,7.1µM*,2.5µM*,4.5µM*,x
O=S(=O)(c1ccccc1)N1CCC2(CCCN(c3ncccn3)C2)CC1,3%,x,x,-1%[12.7 µM],x,x
COC(=O)C1=C[C@@H](C(=O)OC)[C@@H]2C3=C(C(=O)[C@@]2(CC(C)C)NC(=O)c2ccccc2)[C@H](C)n2c(=O)n(-c4ccccc4)c(=O)n2[C@@H]3C1,12%,x,-12%,x,44%,x
SMILES,Sfp inh,L3MBTL1 inh,JMJD2A Tudor,G9a block,HP1b chromo inh,BAZ2B block
Cc1nc(SCC(=O)Nc2ccc(N3CCOCC3)cc2)nc(C)c1C,u,-6%,-13%,40µM*,27%,-33%
O=C(Nc1ccc(C(=O)Nc2ccc(C(=O)Nc3ccc(S(=O)(=O)O)c4cc(S(=O)(=O)O)cc(S(=O)(=O)O)c34)cc2)cc1)Nc1ccc(C(=O)Nc2ccc(C(=O)Nc3ccc(S(=O)(=O)O)c4cc(S(=O)(=O)O)cc(S(=O)(=O)O)c34)cc2)cc1,u,x,x,1.3µM*,x,x
NC(=O)c1cc(S(=O)(=O)NCC2CCC(C(=O)Nc3ccc(Cl)cc3)CC2)cs1 (stereo unspecified),x,x,-13%,4%[59 µM],-6%,-1%
Oc1csc(Cc2nc(-c3ccc(Br)cc3)cs2)n1,0%,0%,-13%,u,43%,-30%
C=CCN1C=C2C(=O)C(C)(OC(=O)c3cccs3)C(=O)C=C2C=C1CCCC(=O)OC (stereo unspecified),0%,x,-29%,-6%[12.7 µM],11%,79µM*
Cn1cc(-c2nnnn2-c2ccc(Cl)cc2)c(C(F)(F)F)n1,4%,-2%,-27%,-33%[12.7 µM],17%,-3%
C/C(=N\NC(=O)C(C)Oc1ccc([N+](=O)[O-])cc1)c1ccccn1 (stereo unspecified),19%,-2%,56µM*,-3%[59 µM],33%,25µM*
CCOCc1[nH]c(=S)[nH]c(=O)c1Cc1ccc(OCC(C)C)cc1,9%,-5%,50µM*,-41%,-16%,-1%
Cc1ccc(/C=N/NC(=O)c2ccc(-c3ccccc3)cc2)o1,16%,x,-21%,21%,9%,2%
CCCSc1nnc(NC(=O)CSc2sc3c(O)cc(=O)[nH]c3c2C#N)s1,u,x,56µM*,11µM*,-30%,40µM*
CCc1ccc(C2c3c(-c4cc(C)ccc4O)n[nH]c3C(=O)N2CCO)cc1 (stereo unspecified),x,x,-21%,8%[59 µM],16%,-5%
O=C(NCc1ccccc1Cl)c1ccc2c(O)c(S(=O)(=O)c3ccccc3)c(=O)[nH]c2c1,x,x,-9%,u,26%,u
CCOC(=O)c1ccc(N2C(=O)c3[nH]nc(-c4ccc(OC)cc4)c3C2c2ccc(C)cc2)cc1 (stereo unspecified),x,x,u,-26%[59 µM],22%,x
O=c1oc(-c2ccc(C(F)(F)F)cc2)nn1Cc1cc(Cl)ccc1O,1%,x,x,x,x,x
CCOc1ccc(/C(O)=C2/C(=O)C(=O)N(CCOCCO)C2c2ccccc2)cc1 (stereo unspecified),10%,8%,-32%,u,21%,-14%
CCCOc1ccc(NC(=O)CC2C(=O)N(c3ccc(Cl)cc3)C(=O)N2CCc2ccncc2)cc1 (stereo unspecified),x,x,-25%,3%[59 µM],38%,-29%
COc1ccc(OC)c(-c2oc3ccccc3c(=O)c2O)c1,89µM*,4%,4%,u,35%,-1%
COc1ccc(-c2onc(C)c2C)cc1S(=O)(=O)NCCc1ccco1,5%,x,u,u,-19%,50µM*
